# Measurements from PubChem BioAssay (NCI).
# “And” between values parts separate entries of the source, which are not always exact repeats. Equal entries are not always repeated. About 83,000 compounds went through this panel and 20% of them were active in at least one assay; those are over-represented in the sample as a whole.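 Single-dose data. Exposure time 48 hours. Values below 10 considered active.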 The source made the active and inactive calls.
# Test system: NCI-H226 lung
# Test: NCI-60 one-dose screen, 48 h (100 = growth as untreated, 0 = no growth, -100 = all killed)
# Conditions: 10 µM unless noted
row,Compound,growth
1,Oc1ccc(/C=N/NC(=S)Nc2ccccc2)nc1,5.69% (active)
2,COc1ccccc1OC(=O)Oc1ccccc1OC,99.7% (inactive) and 106% (inactive)
3,O=C1C=CC(=O)N1C1c2ccccc2-c2ccccc21,95.6% (inactive)
4,O=C(CC1(O)C(=O)Nc2c(Cl)ccc(Cl)c21)c1ccc(Cl)cc1Cl (configuration not stated),97.6% (inactive)
5,Cc1cc2nc(CS)[nH]c2cc1C,93.1% (inactive)
6,O=C(Nc1cccc(Br)c1)Oc1ccc(Cl)c2cccnc12,14.5% [100 µM] (inactive)
7,CN(C)c1ccc(N=Nc2cccc3ccccc23)cc1,63.5% (inactive)
8,O=[N+]([O-])c1ccc(N=Nc2ccc(O)cc2O)cc1,60.6% (inactive)
9,CC(C)(C)CC(C)(C)c1ccc(OCCSC(=N)N)cc1,71.8% (inactive)
10,CCCCCCCCCCCCCCCC[N+](C)(CCO)Cc1cnc[nH]1 (configuration not stated),-4.89% (active)
11,Nc1nc(N)c2nc(CNc3ccc(C(=O)NC(CCC(=O)O)C(=O)O)cc3)cnc2n1 (configuration not stated),60.5% (inactive) and 52% (inactive)
12,Cc1ccc2c(ccc3c[n+]4c5ccccc5ccc4n32)c1,7.48% (active)
13,CN(Cc1cnc2nc(N)nc(N)c2n1)c1ccc(C(=O)NC(CCC(=O)O)C(=O)O)cc1 (configuration not stated),30.2% (inactive)
14,NC(=S)N/N=C\c1nccc2c(C(F)(F)C(F)(F)C(F)(F)F)cccc12,-27.3% (active)
15,CCC(CC)COC(=O)c1ccc(O)c(O)c1,63.9% (inactive)
16,O=C(/C=C/C=C/c1ccccc1)c1ccco1,109% (inactive)
17,C/C=C1\SC(=S)NC1=O,103% (inactive)
